Experiment [1] is described as follows: NCI Yeast Anticancer Drug Screen. Data for the rad50 strain (AID 155).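 Further: 0% = growth of vehicle-only cultures of the same strain.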 The note with it: S. cerevisiae rad50 strain growth inhibition; at 50.0 µM; active compounds read high. In short, it runs like this: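 DNA repair mutant yeast, compound exposure, growth read-out; inhibition is taken relative to vehicle.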
Experiment [2] is described as follows: NCI Yeast Anticancer Drug Screen. Data for the mec2-1 strain (AID 157). Particulars: S. cerevisiae mec2-1 strain, at 50.0 µM, active compounds read high. In outline: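 Readout is yeast growth inhibition, normalised to vehicle-treated controls, in the mec2-1 strain exposed to compound.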
Experiment [3] is described as follows: NCI Yeast Anticancer Drug Screen. Data for the sgs1 mgt1 strain (AID 161).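 Further: 0% = growth of cultures given vehicle only.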 Particulars: S. cerevisiae sgs1 mgt1 strain, at 50.0 µM, active compounds read high. In outline:
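Percent growth inhibition was derived by comparing compound-exposed mutant yeast with vehicle-exposed cultures. The strain carries alterations in DNA damage repair.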

A short description of experiment [4]: NCI Yeast Anticancer Drug Screen. Data for the cln2 rad14 strain (AID 165).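 Further: 0% = growth equal to vehicle treated cultures.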 The note with it: S. cerevisiae cln2 rad14 strain, at 50.0 µM, active compounds read high. In outline:
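Relative to vehicle controls, growth inhibition of compound-treated cln2 rad14 yeast was recorded.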

A short description of experiment [5]: NCI Yeast Anticancer Drug Screen. Data for the bub3 strain (AID 167). Particulars: S. cerevisiae bub3 mutant strain, at 50.0 µM, active compounds read high. In outline:
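In this screen, a yeast mutant lacking normal mitotic checkpoint function is challenged with compound. Relative growth versus vehicle gives the inhibition value.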

Experiment [6] can be described thus: NCI Yeast Anticancer Drug Screen. Data for the mlh1 rad18 strain (AID 175). The note with it: S. cerevisiae mlh1 rad18 strain growth inhibition; at 50.0 µM; active compounds read high. In outline: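 Test agents were incubated with a yeast strain of defined genotype (DNA damage repair defect). Inhibition of growth was derived by comparison with vehicle-exposed cultures.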

These results are taken from PubChem BioAssay (NCI).

Compounds without any hit were thinned out: in the full panel of roughly 79,000, 15% have a hit. Values without a mark were called inactive. Activity calls are given as the source filed them. No stated cut-off is given here; in the data, active means growth inhibition above about 70%; inactive means the rest.

`O=C1C=C2CCC(c3ccc(O)cc3)CC2CC1` (configuration not stated): the growth inhibition in experiment [1] is -3%; in experiment [2] it was 7.6%; in experiment [3], -1.6%; in experiment [4] it was 7.65%; in experiment [5], -0.45%; in experiment [6], -8%.
As to `CN(C)c1nc(-c2ccccc2)c(Cc2ccccc2)c(=O)o1`, the growth inhibition was -1.9% in experiment [1]; -4.15% in experiment [2]; 20.5% in experiment [3]; -4.25% in experiment [4]; 7.25% in experiment [5]; 7.8% in experiment [6].
With `COc1ccc(OC)c(NCC(=O)Nn2cnc3ccc(S(=O)(=O)Nc4cc(OC)ccc4OC)cc3c2=O)c1`, the growth inhibition in experiment [1] was 36.9%; in experiment [2], 12.7%; in experiment [3], 27.6%; in experiment [4], 20.9%; in experiment [5], 50.8%; in experiment [6] it was 37.1%.
As to `CCCCCC(Cl)(CC)CCCCC`, the growth inhibition in experiment [1] is -23.4%; in experiment [2], -0.6%; in experiment [3], -16.6%; in experiment [4], -39.7%; in experiment [5], 1.45%; in experiment [6] it was -8.85%.
Turning to `CCCOc1cc(C)c(C(=O)OC(C)CN2CCCC2)c(C)c1` (configuration not stated), the growth inhibition in experiment [1] was 3.5%; in experiment [2], -22.4%; in experiment [3], 15.8%; in experiment [4] it was -43.7%; in experiment [5] it was -2.1%; in experiment [6], -20.4%.
Consider `O=C(N/N=C\c1ccc2c(c1)CCC2)c1cccc2ccccc12`, for which the growth inhibition in experiment [1] was -5.9%; in experiment [2] it was 1.35%; in experiment [3] it was -11.9%; in experiment [4] it was -6.1%; in experiment [5], 10.2%; in experiment [6], -2.9%.
With `CCNOCc1ccccc1`, the growth inhibition in experiment [1] is -4.35%; in experiment [2], -11.7%; in experiment [3], -11%; in experiment [4], -18.1%; in experiment [5] it was -0.45%; in experiment [6], -9.95%.
`CCN(CC)CCSC(=O)c1ccc([N+](=O)[O-])cc1`: the growth inhibition in experiment [1] is 20.1%; in experiment [2], 7.7%; in experiment [3], 15.6%; in experiment [4], 19.8%; in experiment [5], 38.5%; in experiment [6], 8.1%.
`O=C(CCc1ccc(O)c(O)c1)OCCc1ccccc1`: the growth inhibition was 89.2% (active) in experiment [1]; 89.8% (active) in experiment [2]; 90.9% (active) in experiment [3]; 88% (active) in experiment [4]; 87.5% (active) in experiment [5]; 89.2% (active) in experiment [6].
Consider `c1ccc2c(c1)CCC2`, for which the growth inhibition in experiment [1] was 12.1%; in experiment [2] it was -10.2%; in experiment [3] it was -23.1%; in experiment [4] it was 1.55%; in experiment [5], -18.1%; in experiment [6], -6.6%.
In the case of `CC(C)c1ccc(OCC2CCCO2)cc1` (configuration not stated), the growth inhibition is 37.4% in experiment [1]; 0.95% in experiment [2]; 39% in experiment [3]; 41.7% in experiment [4]; 28.9% in experiment [5]; 27.4% in experiment [6].
With `C[C@]12CCC(=O)C=C1CC[C@@H]1C2=CC[C@]2(C)/C(=C\CO)CC[C@@H]12`, the growth inhibition in experiment [1] is 7.5%; in experiment [2], -14.4%; in experiment [3], 10.8%; in experiment [4], -5.4%; in experiment [5], -10.8%; in experiment [6], 9.4%.
As to `COC(=O)C1(Cc2ccc3c(c2)CCC3)Cc2cc3c(cc2C1)CCC3`, the growth inhibition in experiment [1] was -16.1%; in experiment [2], 15.7%; in experiment [3], -40.2%; in experiment [4], 15.8%; in experiment [5], -0.35%; in experiment [6], -21.6%.
Turning to `COC(=O)c1c(C(=O)c2ccccc2)nn2c(-c3ccccc3)c(-c3ccccc3)c(-c3ccccc3)c(-c3ccccc3)c12`, the growth inhibition in experiment [1] is 10.3%; in experiment [2], -1.6%; in experiment [3], -23.6%; in experiment [4], 7.05%; in experiment [5], -1.1%; in experiment [6] it was 0.1%.
As for `O=C(Nc1cc(S(=O)(=O)O)cc2cc(S(=O)(=O)O)c(N=Nc3cc(Nc4nc(Cl)nc(Nc5ccc(S(=O)(=O)O)cc5)n4)ccc3S(=O)(=O)O)c(O)c12)c1ccccc1`, the growth inhibition in experiment [1] was 17.9%; in experiment [2], -10.1%; in experiment [3] it was 10.8%; in experiment [4] it was 3.5%; in experiment [5], 0.05%; in experiment [6], 25.2%.
Turning to `Nc1nc(N)c(N=Nc2ccc(C(=O)O)c(O)c2)c(N)n1`, the growth inhibition in experiment [1] is 5.5%; in experiment [2], 3.5%; in experiment [3], -0.7%; in experiment [4] it was 12.8%; in experiment [5] it was -11.9%; in experiment [6], 13%.
On to `CC1(C)N=C(N)N=C(N)N1c1ccc(CN)cc1`, for which the growth inhibition in experiment [1] was 19.8%; in experiment [2], 7%; in experiment [3], -18.4%; in experiment [4], -6.8%; in experiment [5] it was -2.3%; in experiment [6], 19.3%.
As for `CCOC(=O)c1ccc(-c2ccc(C(=O)OCC)cc2[N+](=O)[O-])c([N+](=O)[O-])c1`, the growth inhibition in experiment [1] is 14.8%; in experiment [2], 12.8%; in experiment [3] it was 11.8%; in experiment [4], 17%; in experiment [5] it was 9.7%; in experiment [6], 15%.
As to `COC1(OC)CC2OC1C1N=NN(C(=O)OC(C)(C)C)C21` (configuration not stated), the growth inhibition in experiment [1] was 28.1%; in experiment [2] it was 13.3%; in experiment [3] it was 6.8%; in experiment [4], 21.6%; in experiment [5], 16.8%; in experiment [6], 31.4%.
With `NC(=O)N/N=C1\CCCC(OC(=O)c2ccccc2)CC1` (configuration not stated), the growth inhibition in experiment [1] was 2.85%; in experiment [2], -27.7%; in experiment [3] it was -16.8%; in experiment [4] it was -20.1%; in experiment [5], -1.5%; in experiment [6] it was -20.8%.
Consider `Nc1ccc(C(=O)O)c(N)c1`, for which the growth inhibition in experiment [1] was -4.35%; in experiment [2], 1.45%; in experiment [3], -14.1%; in experiment [4], -40.3%; in experiment [5], -22.5%; in experiment [6] it was -1.1%.
Regarding `CC/C(=N\N=C(/CC)c1ccc[nH]1)c1ccc[nH]1`, the growth inhibition in experiment [1] is 36.8%; in experiment [2], -23.8%; in experiment [3], 10.2%; in experiment [4], 5.9%; in experiment [5] it was 23.3%; in experiment [6], 9.25%.
Regarding `CC(C)(C)NC(=S)NC1CC2CC1C1Cc3ccccc3C21` (configuration not stated), the growth inhibition was 20.6% in experiment [1]; -1.45% in experiment [2]; 22.9% in experiment [3]; -37.5% in experiment [4]; 5.8% in experiment [5]; 1.9% in experiment [6].
With `CCCc1cc(=O)n(CCCc2ccccc2)c(=O)n1CCCc1ccccc1`, the growth inhibition was 10.3% in experiment [1]; -8.7% in experiment [2]; -8.95% in experiment [3]; -36.1% in experiment [4]; -3.65% in experiment [5]; 16% in experiment [6].
Consider `COc1cc(OC)c(C(C)=O)c(C(C)=O)c1`, for which the growth inhibition in experiment [1] is -15.8%; in experiment [2] it was -13.6%; in experiment [3], -13.6%; in experiment [4], -5.3%; in experiment [5] it was -10.6%; in experiment [6], -2.55%.
`CC(C)(C)OC(=O)C(C1NC(C(=O)O)C(C)(C)S1)N1C(=O)c2ccccc2C1=O` (configuration not stated): the growth inhibition in experiment [1] is -29.8%; in experiment [2], -43%; in experiment [3], -53.7%; in experiment [4], -42.1%; in experiment [5] it was -56.4%; in experiment [6], -17.4%.
Take `Nc1c(N=Nc2ccccc2)cc(S(=O)(=O)O)c2ccccc12`: the growth inhibition is 2.8% in experiment [1]; -23.4% in experiment [2]; -1.65% in experiment [3]; 6.65% in experiment [4]; 3.2% in experiment [5]; -2.1% in experiment [6].
In the case of `COc1ccccc1NC(=O)CC(=O)N1N=C(N(c2ccccc2)c2ccccc2)CC1c1ccccc1` (configuration not stated), the growth inhibition in experiment [1] is 6.75%; in experiment [2] it was -1.1%; in experiment [3] it was -7.15%; in experiment [4] it was 9.8%; in experiment [5] it was 9.6%; in experiment [6], 23.1%.
With `O=C(Nc1ccc(S(=O)(=O)N2CCCCC2)cc1)OC1CCCCC1`, the growth inhibition in experiment [1] is 16.4%; in experiment [2], 3.75%; in experiment [3] it was -4.2%; in experiment [4] it was 23.6%; in experiment [5], 30.9%; in experiment [6] it was -5.45%.
As for `Cc1ccc(S(=O)(=O)/N=C/[N-][n+]2cccc(C)c2)cc1`, the growth inhibition in experiment [1] is 3.6%; in experiment [2], 8.8%; in experiment [3] it was 4.4%; in experiment [4], -14.6%; in experiment [5], 0.45%; in experiment [6] it was -4.2%.
For the compound `CC1(C)CCc2cc3c(O)c(-c4ccccc4)c(=O)oc3cc2O1`, the growth inhibition was -9.45% in experiment [1]; 2.15% in experiment [2]; -0.65% in experiment [3]; -17.2% in experiment [4]; -5.75% in experiment [5]; 7.45% in experiment [6].
`NN1C(=O)CC(c2cccc(Cl)c2)C1=O` (configuration not stated): the growth inhibition in experiment [1] was 1.7%; in experiment [2], 4.55%; in experiment [3], -2.4%; in experiment [4], 21.9%; in experiment [5] it was -2.6%; in experiment [6], 32.3%.
`O=[N+]([O-])c1cc(Br)c(F)cc1F`: the growth inhibition in experiment [1] was -22.2%; in experiment [2], 4.85%; in experiment [3] it was -5.2%; in experiment [4] it was -32.2%; in experiment [5], -2.55%; in experiment [6], 31.1%.
As for `Cc1ccc(/C=C/C(=O)c2sc(-n3nc(-c4ccccc4)cc3-c3ccccc3)nc2C)cc1`, the growth inhibition in experiment [1] was -2.3%; in experiment [2], -6.85%; in experiment [3] it was -29.9%; in experiment [4], 5.6%; in experiment [5], 20.1%; in experiment [6], -7.4%.
Consider `NCCCc1ccc(C(=O)O)cc1`, for which the growth inhibition is -23.8% in experiment [1]; 1.85% in experiment [2]; -0.5% in experiment [3]; -40.2% in experiment [4]; 5.85% in experiment [5]; 7.75% in experiment [6].
For `Cc1c(Cc2ccccc2)c(N2CCOCC2)n2c(nc3ccccc32)c1C#N`, the growth inhibition is 4.75% in experiment [1]; 5.25% in experiment [2]; 0.65% in experiment [3]; -4.55% in experiment [4]; -2.8% in experiment [5]; 5.65% in experiment [6].
In the case of `COc1ccc(NS(=O)c2cccc(C)c2)cc1` (configuration not stated), the growth inhibition in experiment [1] was -8.05%; in experiment [2], -11.1%; in experiment [3], -16.1%; in experiment [4] it was -18.3%; in experiment [5], -3.1%; in experiment [6], 9.4%.
